mHTT-CaM PPI inh = mutant huntingtin-calmodulin interaction inhibitors – biochemical, AlphaScreen, primary screen. AlphaScreen His-mHTT/GST-CaM binding, luminescence. inhibition, % at 15 µM. 190,000 tested, 3.6% active;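 note: 0% = both proteins with DMSO and 100% = one protein alone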
Target sequence (P42858 whole entry, looked up, stated change not applied): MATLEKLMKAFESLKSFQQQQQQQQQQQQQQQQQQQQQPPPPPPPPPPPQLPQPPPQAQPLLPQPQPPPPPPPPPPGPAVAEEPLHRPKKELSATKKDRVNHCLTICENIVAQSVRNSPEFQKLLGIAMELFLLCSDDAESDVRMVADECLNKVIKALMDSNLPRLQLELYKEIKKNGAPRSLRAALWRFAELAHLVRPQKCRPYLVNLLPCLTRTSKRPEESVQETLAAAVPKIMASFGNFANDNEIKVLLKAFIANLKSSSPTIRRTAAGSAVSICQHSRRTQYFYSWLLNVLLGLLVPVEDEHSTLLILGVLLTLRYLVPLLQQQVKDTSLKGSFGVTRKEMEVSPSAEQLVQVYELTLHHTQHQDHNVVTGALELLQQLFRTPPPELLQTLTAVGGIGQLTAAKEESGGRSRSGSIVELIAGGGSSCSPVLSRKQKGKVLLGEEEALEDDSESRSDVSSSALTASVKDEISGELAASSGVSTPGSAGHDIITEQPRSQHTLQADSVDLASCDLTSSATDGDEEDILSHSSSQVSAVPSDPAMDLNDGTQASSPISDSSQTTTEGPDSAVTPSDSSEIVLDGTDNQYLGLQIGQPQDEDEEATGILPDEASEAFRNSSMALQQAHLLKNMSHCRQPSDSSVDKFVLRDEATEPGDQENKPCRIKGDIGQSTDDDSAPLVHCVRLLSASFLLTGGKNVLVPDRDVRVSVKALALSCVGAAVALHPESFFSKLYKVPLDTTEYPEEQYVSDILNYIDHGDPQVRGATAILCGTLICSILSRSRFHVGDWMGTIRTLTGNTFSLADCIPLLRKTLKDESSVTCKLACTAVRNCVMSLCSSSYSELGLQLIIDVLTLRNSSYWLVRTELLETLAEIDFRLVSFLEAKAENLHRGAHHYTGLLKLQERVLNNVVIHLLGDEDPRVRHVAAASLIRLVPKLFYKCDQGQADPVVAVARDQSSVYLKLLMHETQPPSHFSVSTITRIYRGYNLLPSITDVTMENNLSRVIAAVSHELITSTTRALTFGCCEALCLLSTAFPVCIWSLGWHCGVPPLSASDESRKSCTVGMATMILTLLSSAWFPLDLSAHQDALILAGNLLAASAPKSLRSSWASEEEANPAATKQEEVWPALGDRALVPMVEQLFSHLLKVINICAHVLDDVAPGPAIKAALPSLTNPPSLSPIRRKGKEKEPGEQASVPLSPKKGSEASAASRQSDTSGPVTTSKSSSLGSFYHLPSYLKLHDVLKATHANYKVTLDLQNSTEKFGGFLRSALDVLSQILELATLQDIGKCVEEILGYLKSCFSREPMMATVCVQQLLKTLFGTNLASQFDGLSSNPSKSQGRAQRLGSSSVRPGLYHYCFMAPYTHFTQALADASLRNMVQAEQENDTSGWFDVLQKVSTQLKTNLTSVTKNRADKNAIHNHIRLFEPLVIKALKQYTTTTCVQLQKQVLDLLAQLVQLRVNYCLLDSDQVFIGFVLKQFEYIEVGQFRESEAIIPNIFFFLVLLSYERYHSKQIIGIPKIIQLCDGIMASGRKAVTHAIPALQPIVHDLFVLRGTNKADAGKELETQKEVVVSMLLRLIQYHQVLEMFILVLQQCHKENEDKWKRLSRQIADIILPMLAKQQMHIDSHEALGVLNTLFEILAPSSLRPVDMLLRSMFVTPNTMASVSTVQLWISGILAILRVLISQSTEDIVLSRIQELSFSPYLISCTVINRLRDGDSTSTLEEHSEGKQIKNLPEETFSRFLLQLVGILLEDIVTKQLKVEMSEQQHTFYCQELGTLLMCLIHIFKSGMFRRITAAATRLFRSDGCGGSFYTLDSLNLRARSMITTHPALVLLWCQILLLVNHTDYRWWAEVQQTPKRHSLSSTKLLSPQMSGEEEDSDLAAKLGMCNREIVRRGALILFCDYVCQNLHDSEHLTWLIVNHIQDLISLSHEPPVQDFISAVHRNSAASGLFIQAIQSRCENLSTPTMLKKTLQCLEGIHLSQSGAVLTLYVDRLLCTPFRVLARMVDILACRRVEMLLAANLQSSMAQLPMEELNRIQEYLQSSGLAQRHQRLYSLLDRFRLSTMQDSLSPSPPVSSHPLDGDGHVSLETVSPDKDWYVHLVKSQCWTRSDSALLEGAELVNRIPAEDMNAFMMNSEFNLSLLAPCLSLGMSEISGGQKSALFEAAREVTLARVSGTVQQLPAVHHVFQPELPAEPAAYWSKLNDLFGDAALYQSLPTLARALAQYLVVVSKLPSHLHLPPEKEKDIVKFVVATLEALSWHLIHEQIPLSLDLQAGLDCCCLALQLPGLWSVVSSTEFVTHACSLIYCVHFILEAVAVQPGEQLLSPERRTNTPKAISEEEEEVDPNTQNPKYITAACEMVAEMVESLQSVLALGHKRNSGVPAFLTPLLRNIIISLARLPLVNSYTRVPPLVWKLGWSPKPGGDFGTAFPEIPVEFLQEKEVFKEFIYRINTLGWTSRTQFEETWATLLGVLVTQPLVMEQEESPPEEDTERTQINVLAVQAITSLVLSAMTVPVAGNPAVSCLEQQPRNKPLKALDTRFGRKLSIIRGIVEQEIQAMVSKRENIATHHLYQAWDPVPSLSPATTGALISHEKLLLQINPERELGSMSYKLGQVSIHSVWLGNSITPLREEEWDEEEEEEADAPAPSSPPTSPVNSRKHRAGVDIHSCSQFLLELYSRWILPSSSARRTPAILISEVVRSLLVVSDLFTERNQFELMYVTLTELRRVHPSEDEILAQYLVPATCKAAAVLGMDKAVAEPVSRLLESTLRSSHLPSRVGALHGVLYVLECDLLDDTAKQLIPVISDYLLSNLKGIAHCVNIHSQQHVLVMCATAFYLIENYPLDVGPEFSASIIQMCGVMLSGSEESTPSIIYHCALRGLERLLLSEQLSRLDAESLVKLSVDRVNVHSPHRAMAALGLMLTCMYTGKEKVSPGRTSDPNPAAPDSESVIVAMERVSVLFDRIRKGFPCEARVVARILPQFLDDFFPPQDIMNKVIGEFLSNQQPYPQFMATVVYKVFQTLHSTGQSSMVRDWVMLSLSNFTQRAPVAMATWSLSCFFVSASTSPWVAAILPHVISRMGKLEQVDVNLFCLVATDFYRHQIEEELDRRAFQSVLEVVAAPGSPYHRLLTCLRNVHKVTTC
Pf apPOL inh = Pf-apPOL inhibitors, biochemical, fluorescence; Plasmodium falciparum apicoplast DNA polymerase (apPOL); Recombinant Pf-apPOL, molecular beacon fluorescence, 1.5 h; inhibition, % at 10 µM; 210,000 tested, 0.25% active
Active calls of the source: *; / = not tested or not shown. This is a sample that favours compounds with a hit; in the whole collection about 3.6% have one here. Cut-off read from the data, not from the text of the source: active = inhibition above about 50%; inactive = the rest.

SMILES | mHTT-CaM PPI inh | Pf apPOL inh
CCn1cc(/C=C2\C(=O)NC(=O)N(c3ccc(C)cc3)C2=O)c2ccccc21 | 53* | 47
Cc1nc2nc(SCC(=O)NCc3cccs3)nn2c(C)c1Cc1ccccc1Cl | 17 | -3
CCCC1=NN(c2ccccc2)C(=O)/C1=C\c1cc(Br)c(O)c(OC)c1 | 67* | -2
CC(C)(C)c1ccc(C(=O)NCc2[nH]nc3ccccc23)cc1 | 14 | -3
NC(=S)NN=Cc1ccc([N+](=O)[O-])s1 | / | 0
COc1ccc(-c2ncc3ccccn23)cc1OC | 4 | -2
CC1=C(C(=O)Nc2ccc(F)cc2F)C(c2cccnc2)C2=C(CC(c3ccccc3)CC2=O)N1 (centres undefined) | 6 | 6
N#CCSc1sc2c(O)cc(=O)[nH]c2c1C#N | -1 | /
CCOc1ccc2ncc(C#N)c(N3CCC(C(=O)N4CCCCC4)CC3)c2c1 | 1 | -12
O=C1CCC[C@@H]2C[C@@]3(C[C@@H]4CCN1[C@H]24)Nc1cc(Cl)ccc1NC3=NCc1ccccc1 | 62* | -3
c1csc(C2=NN3C(C2)c2ccccc2OC3c2ccc3c(c2)OCO3)c1 (centres undefined) | 14 | 1
COc1ccc(NC(=O)N2CCN(C3=CC4=NC(C)CN4C=N3)CC2)cc1Cl (centres undefined) | 3 | -2
COc1ccccc1CNc1ccc2c(c1)ncn2C1CCCCC1 | 55* | -4
COc1ccc(-c2noc(CCC(=O)NC3CCCC(C)C3C)n2)cc1 (centres undefined) | -6 | -8
O=[N+]([O-])c1ccccc1CN1CCCCCCC1 | -1 | -3
CC(C)NC(=O)N(C)Cc1ccsc1 | 0 | 4
CCN1C=C(Cc2cccs2)C2=C(C1)C(c1cccs1)C(C#N)=C(N)O2 (centres undefined) | 72* | 2
O=c1oc2ccc(Br)cc2cc1-c1nc2ccccc2[nH]1 | -5 | 83*
CCOc1cc(C2C(C#N)=C(N)Oc3n[nH]c(-c4ccccn4)c32)ccc1O (centres undefined) | 52* | -2
O=C(O)c1ccc([N+](=O)[O-])c2c1NC(c1ccc([N+](=O)[O-])cc1)C1CC=CC21 (centres undefined) | 37 | -2
Cc1ccccc1-n1cc2c(c1-c1ccccc1)c(=O)n(C)c(=O)n2C | 6 | 2
Cc1ccc(Nc2cc(C)nc3ccnn23)cc1 | -5 | 1
O=C(CCCOc1ccccc1)N1CCN(c2cccc(Cl)c2)CC1 | 70* | -6
COc1cccc(C2=NN(C(=O)CN3CCOCC3)C(c3ccccc3F)C2)c1 (centres undefined) | 29 | 0
Cc1ccc(CNC(=O)c2ccc(N3C(=O)NC4CC3(C)Oc3ccccc34)cc2)cc1 (centres undefined) | 55* | -8
SMILES | mHTT-CaM PPI inh | Pf apPOL inh
CCCNc1cc(N2CCC(CCC(=O)NCCC(C)C)CC2)ncn1 | 3 | 0
CC(=O)Nc1ccc(N=Cc2ccccc2O)cc1 | 4 | 0
O=C1/C(=C/c2ccc(-c3ccc([N+](=O)[O-])cc3)o2)C=C(c2ccccc2)N1c1cccnc1 | 65* | -2
O=C(Nc1ccccc1)N1CCc2[nH]cnc2C1c1ccccc1 (centres undefined) | 15 | 0
COc1ccccc1NC(=O)N1CCc2[nH]cnc2C1c1ccccn1 (centres undefined) | 36 | -4
O=c1ccc(S(=O)(=O)N2CCOCC2)cn1Cc1cccc(Cl)c1 | -10 | -1
O=C(NCCn1nc(-c2cccs2)ccc1=O)C1c2ccccc2Oc2ccccc21 | -15 | -7
Cn1nc(C(=O)NCc2ccc(Cl)cc2)c2c1CCN(C(=O)C1CCCCC1)C2 | 93* | -1
O=C(CC(=O)c1ccccc1Cl)c1ccccc1O | 50* | 0
COc1ccc(-c2[nH]nc3c2C(c2ccc(C(F)(F)F)cc2)C(C#N)=C(N)O3)cc1OC (centres undefined) | 100* | 1
CCCCN1COc2ccc3c4c(oc3c2C1)C(=O)c1ccccc1C4=O | 70* | 11
CCOc1cccc(CNC(=O)C2CCN(c3cncnc3N3CCOCC3)CC2)c1 | 0 | -2
N#CC1=C(N)N(c2ncn[nH]2)C2=C(C(=O)CCC2)C1c1cccc(Br)c1 (centres undefined) | 4 | 1
Cc1cccc[n+]1C1C(c2ccc([N+](=O)[O-])cc2)C(C#N)=C(C(C#N)C#N)NC1(O)C1CC1 (centres undefined) | 1 | -1
CC(=O)Oc1ccc2c(c1)Oc1cc(OC(C)=O)ccc1C21OC(=O)c2ccccc21 | 87* | 6
NCC1CCCN(CCO)C1 (centres undefined) | -2 | /
Cn1ccc2c(-c3cncc4ccccc34)cc3c(c21)C1CCC3O1 (centres undefined) | 100* | -3
O=[N+]([O-])c1cc(S(=O)(=O)N2CCc3ccccc32)ccc1N1CCc2ccccc21 | 74* | 28
COc1cccc(N2CCN(c3ncc4c(n3)CCN(Cc3cccc(F)c3)C4)CC2)c1 | 58* | -3
COc1ccc(-c2nc3cccnc3n2C2CCN(C(=O)Nc3cc(F)ccc3F)C2)cc1 (centres undefined) | 41 | -4
O=C(Nc1ccc2c(c1)OCO2)C1CCN(c2cc(N3CCCC3)ncn2)CC1 | 61* | -6
Cc1ccccc1Cn1c(=N)n(CC(O)c2ccc(Cl)c(Cl)c2)c2ccccc21 (centres undefined) | 100* | 0
CCOc1ccc(N2CC(c3nnc(NC(=O)COc4ccc(F)cc4)o3)CC2=O)cc1 (centres undefined) | 16 | -2
COc1ccc(C(=O)N2CC(C)C(c3nc(-c4ccncc4)no3)C2)cc1OC (centres undefined) | -5 | -4
O=C(NC(Nc1ccccc1)C(Cl)(Cl)Cl)c1ccc(Cl)cc1 (centres undefined) | 16 | -2
SMILES | mHTT-CaM PPI inh | Pf apPOL inh
CSc1ncccc1C(=O)N1CCc2nc(C)ncc2C1 | -6 | 1
c1cc(Nc2cccc3nccnc23)c2nccnc2c1 | 22 | -13
COc1ccc(C2CN(S(=O)(=O)c3ccccc3F)CCN2C)cc1 (centres undefined) | -2 | 0
O=[N+]([O-])c1ccc(C2Nc3c(O)ccc(Br)c3C3C=CCC32)cc1 (centres undefined) | 100* | -10
Nc1nc(SCC(=O)Nc2ccccc2Cl)ncc1S(=O)(=O)c1cccs1 | -10 | 2
O=C(CN1CCc2ccccc2C1C(=O)N1CCCCC1)NC1CCCCCC1 (centres undefined) | 13 | 0
Cc1nc(C(=O)NCCc2ccccn2)c(C)n1C1CCN(C)CC1 | 4 | 1
O=c1c(N=Cc2ccccc2)cc2[nH]c3ccccc3c2n1-c1ccccc1 | 99* | -5
Cc1ccc(N=Cc2cc([N+](=O)[O-])ccc2O)c(Br)c1 | 4 | -3
COCCCNC(=O)N1CCCCCC1c1ccc(Cl)cc1 (centres undefined) | 4 | 72*
O=C1OC(c2ccc(Cl)cc2)=C/C1=C\c1ccco1 | 20 | -4
Cc1ccccc1C(=O)Nc1cccc(N=Cc2cc(Cl)cc([N+](=O)[O-])c2O)c1 | 49 | 2
Cc1nc(-c2nnc(NC(=O)CCSc3ccccc3)o2)cs1 | 12 | 8
Cc1ccc(-c2csc(N)n2)c(C)c1 | 13 | -3
COCCNc1ccc(-c2nc(-c3ccc(C)cc3)no2)cn1 | -10 | -1
O=[N+]([O-])c1ccccc1C1CC(c2ccccc2)=NN1 (centres undefined) | 61* | 7
